According to PubChem BioAssay AID1511 (Johns Hopkins Ion Channel Center, 2009):
Among all 310,000 compounds or so, about 1,600 (0.52%) were called active. The full list was thinned out, with actives kept by preference. Unmarked numbers belong to inactive results.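 How the source made its calls: active means activation above the mean of controls blocked by dofetilide plus 5 SD; inactive means the rest.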

Each compound was assayed against Voltage-gated inwardly rectifying potassium channel KCNH2 (Homo sapiens) (UniProt Q12809) (assay: compounds relieving dofetilide block of hERG – cell-based, CHO-hERG, FluxOR thallium flux, dofetilide IC70, primary screen (AID 1511;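 further: thallium influx through hERG after potassium depolarization seen as dye fluorescence rise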)). Settings: dofetilide IC70 present, at 10 µM, stronger effect = higher value.
Sequence of Voltage-gated inwardly rectifying potassium channel KCNH2 (Homo sapiens) (Q12809 whole entry, looked up): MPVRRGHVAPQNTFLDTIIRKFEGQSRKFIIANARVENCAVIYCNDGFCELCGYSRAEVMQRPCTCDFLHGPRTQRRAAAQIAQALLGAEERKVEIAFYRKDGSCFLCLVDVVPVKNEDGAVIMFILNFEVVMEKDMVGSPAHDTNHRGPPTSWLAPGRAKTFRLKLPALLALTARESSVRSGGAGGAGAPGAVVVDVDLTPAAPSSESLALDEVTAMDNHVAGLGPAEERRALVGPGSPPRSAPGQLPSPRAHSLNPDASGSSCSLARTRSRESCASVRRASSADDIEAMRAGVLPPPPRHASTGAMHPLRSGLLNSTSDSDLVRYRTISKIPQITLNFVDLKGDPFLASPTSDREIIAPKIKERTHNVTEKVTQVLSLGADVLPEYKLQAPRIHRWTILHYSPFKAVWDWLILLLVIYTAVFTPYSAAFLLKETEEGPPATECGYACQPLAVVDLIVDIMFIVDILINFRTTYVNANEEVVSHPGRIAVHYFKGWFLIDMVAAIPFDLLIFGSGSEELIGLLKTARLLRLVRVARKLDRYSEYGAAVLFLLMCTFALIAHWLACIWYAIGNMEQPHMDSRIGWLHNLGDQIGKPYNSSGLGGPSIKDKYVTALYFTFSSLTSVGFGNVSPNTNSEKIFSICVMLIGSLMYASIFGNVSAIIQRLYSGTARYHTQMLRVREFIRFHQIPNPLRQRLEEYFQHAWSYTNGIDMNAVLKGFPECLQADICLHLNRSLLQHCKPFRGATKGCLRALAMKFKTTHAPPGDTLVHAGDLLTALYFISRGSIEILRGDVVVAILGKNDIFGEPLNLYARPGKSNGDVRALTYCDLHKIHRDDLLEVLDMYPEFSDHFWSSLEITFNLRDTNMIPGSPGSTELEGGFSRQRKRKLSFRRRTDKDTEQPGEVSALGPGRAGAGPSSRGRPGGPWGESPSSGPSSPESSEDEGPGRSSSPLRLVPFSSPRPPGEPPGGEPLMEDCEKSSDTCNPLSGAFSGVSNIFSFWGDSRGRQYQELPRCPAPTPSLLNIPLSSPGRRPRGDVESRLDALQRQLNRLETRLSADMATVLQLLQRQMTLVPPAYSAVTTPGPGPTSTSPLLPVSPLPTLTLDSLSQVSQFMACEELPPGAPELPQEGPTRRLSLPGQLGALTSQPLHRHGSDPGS

Compound	activation (rescue from dofetilide block), less the hit threshold
Nc1nc(SCC(=O)N2CCN(S(=O)(=O)c3ccc(Cl)cc3)CC2)n[nH]1	-4.93%
CCc1cc2c(=O)c(-c3ccc(F)cc3)c(C(F)(F)F)oc2cc1OCC(=O)O	-11.1%
O=C(C1CCCN1S(=O)(=O)c1ccc(Br)cc1)N1CCOCC1 (centres undefined)	-0.78%
O=C(NCC1CC1)c1onc(CSc2ccccc2)c1C(=O)NCC1CC1	-9.81%
Cc1cc(C)c2nc(NC(=O)C3CCCO3)sc2c1 (centres undefined)	5.12% (active)
CCC1(C)Cc2c(sc3nc(SC)[nH]c(=O)c23)CO1 (centres undefined)	-9.23%
Cc1cc(Br)ccc1NC(=S)NC1CCCC1	-9.68%
Cc1ccc2c(c1)N(CC(=O)N1CCC(C)CC1)C(=O)c1cccnc1O2	-4.18%
Cc1cccc(NC(=O)c2ccc([N+](=O)[O-])o2)c1	-12.5%
CN(CCc1cn[nH]c1)C(=O)CC1C(=O)NCCN1Cc1cccc(Oc2ccccc2)c1 (centres undefined)	-5.68%
Brc1ccc(Nc2c3c(nc4ncnn24)CCC3)cc1	-14.2%
CSc1cccc(NC(=S)N(C(C)C)C(C)c2ccccn2)c1 (centres undefined)	-10.5%
O=C(O)c1ccccc1-c1ccccc1C(=O)NCCc1ccccc1	-5.86%
COC(=O)[C@H](CC(C)C)NC(=O)N1CCCCC1C (some centres undefined)	-7.74%
CC1(C)Cc2cccc(OCC(=O)Nc3nccs3)c2O1	7.68% (active)
CCc1ccc(C2N3CC4([N+](=O)[O-])CN2CC([N+](=O)[O-])(C3)C4(C)C)cc1 (centres undefined)	-4.31%
O=C(O)c1ccc(Cn2c(=S)[nH]c3cc(Cl)ccc3c2=O)cc1	-3.87%
S=c1[nH]c2ccccc2c2ccccc12	6.26% (active)
Cc1ccc(N(CC(=O)Nc2cc(C)cc(C)c2)S(=O)(=O)c2cccc3nonc23)cc1	4.86% (active)
COc1ccc(C23NCCN2C(=O)c2ccccc23)cc1 (centres undefined)	-7.58%
CC(=O)Nc1ccc(NC(=O)CSc2nnnn2C2CCCCC2)cc1	-7.91%
CC(C)c1nc2ccc(C(=O)O)cc2[nH]1	-0.43%
CCOC(=O)c1sc(=S)n2c1[nH]c(=O)c1ccc(C(=O)OC)cc12	77.9% (active)
COc1cc(NS(=O)(=O)c2ccc3ccccc3c2)c2ncccc2c1	5.48% (active)
Cc1cc(Cl)ccc1NNC(=O)c1snnc1C	-9.34%

Compound	activation (rescue from dofetilide block), less the hit threshold
COCCCNC(=O)CN1C(=O)CSc2ccc(S(=O)(=O)N3CCOCC3)cc21	-5.64%
O=C(O)c1cccc(N2C(=O)Nc3ccccc3N2O)c1	5.69% (active)
O=C1Nc2cc(Cl)c(Cl)cc2N(O)N1c1ccccc1Cl	-11.3%
CCCCOC(=O)c1ccc(NC(c2ccc(C)cc2)P(=O)(OC)OC)cc1 (centres undefined)	-14.4%
CS(=O)(=O)N(CC(=O)NC1CCCC1)Cc1ccc(F)cc1	1.73%
COc1cc(C(=O)Nn2c(O)c(C3=c4ccccc4=NC3=O)sc2=S)ccc1O	-14.6%
COc1cccc(CNCc2ccc3c(c2)OCO3)c1	-1.37%
O=C(O)CN(Cc1ccco1)S(=O)(=O)c1ccc(F)cc1	-6.3%
O=C1NC(c2ccccc2)Oc2ccccc21 (centres undefined)	-10.1%
CC1CCN(C(=S)NC2CC3CCC2C3)CC1 (centres undefined)	-8.02%
Cc1cc2c(cc1S(=O)(=O)NCc1ccc(Cl)cc1)OCC(=O)N2	-9.71%
FC(F)(F)Oc1ccc(NC(=S)NCc2ccccc2)cc1	-9.66%
Cc1ccc(S(=O)(=O)Oc2ccc(/C=N/NC(=O)c3c(Cl)cnn3C)cc2)cc1	-18.1%
CC(C)c1ccc2c(c1)c(SC(C)(C)C)c(CC(C)(C)C(=O)O)n2Cc1ccc(Cl)cc1	26.6% (active)
CC(C)c1ccc(S(=O)(=O)NC2CCCC2)cc1	-6%
Cc1nn(-c2cc(Cl)ccc2N)c(=O)c2ccccc12	7.47% (active)
CCOC(=O)c1c(NC(=S)NC)sc2c1CCCC2	28.9% (active)
Cc1c(NC(=O)C(C)Oc2cccc(Cl)c2)c(=O)n(-c2ccccc2)n1C (centres undefined)	-2.29%
C=CCc1cc(S(=O)(=O)c2ccc(O)c(CC=C)c2)ccc1O	-8.79%
Cc1ccc2nc(-c3ccccn3)cc(C(=O)Nc3ccc4c(c3)OCO4)c2c1	-4.32%
Cc1cccc(C)c1NC(=O)CCS(=O)(=O)c1cccc2nsnc12	-5.88%
Cc1ccc(S(=O)(=O)N(C)CC(=O)OCC(=O)N2CC(=O)Nc3ccccc32)cc1	-8.2%
CCc1nc2sc3c(Cl)ncnc3c2c2c1CCCC2	-13.4%
O=P(O)(CP(=O)(c1ccccc1)c1ccccc1)c1ccccc1O	6.37% (active)
